Data taken from PubChem BioAssay (NCI).
This is part of a sample that, as a whole, favours compounds with a hit. Of some 79,000 tested, about 15% had one in any assay. No stated cut-off is given here; in the data, active means growth inhibition above about 70%; inactive means the rest.

Key:
[1] = NCI Yeast Anticancer Drug Screen. Data for the rad50 strain (AID 155);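 further: 0% = growth of vehicle-only cultures of the same strain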; details: S. cerevisiae rad50 strain growth inhibition; at 50.0 µM; stronger effect = higher value
Outline: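 A DNA repair-deficient yeast mutant serves as the test organism; compound-induced growth inhibition is calculated against vehicle-treated cells.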

[2] = NCI Yeast Anticancer Drug Screen. Data for the mec2-1 strain (AID 157); details: S. cerevisiae mec2-1 strain, at 50.0 µM, stronger effect = higher value
Outline: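 Each compound was tested on mec2-1 yeast, a strain altered in DNA damage repair or cell cycle control. Growth inhibition is reported relative to vehicle.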

[3] = NCI Yeast Anticancer Drug Screen. Data for the sgs1 mgt1 strain (AID 161);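 further: 0% = growth of cultures given vehicle only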; details: S. cerevisiae sgs1 mgt1 strain, at 50.0 µM, stronger effect = higher value
Outline: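 Genetically altered yeast, compound exposure, growth inhibition relative to vehicle.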

[4] = NCI Yeast Anticancer Drug Screen. Data for the cln2 rad14 strain (AID 165);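 further: 0% = growth equal to vehicle treated cultures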; details: S. cerevisiae cln2 rad14 strain, at 50.0 µM, stronger effect = higher value
Outline: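 Test compounds were added to cln2 rad14 yeast cultures; inhibition of growth was then determined by comparison with vehicle treatment.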

[5] = NCI Yeast Anticancer Drug Screen. Data for the bub3 strain (AID 167); details: S. cerevisiae bub3 mutant strain, at 50.0 µM, stronger effect = higher value
Outline: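 Inhibition values come from growth of compound-treated mutant yeast normalised to vehicle-treated controls.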

[6] = NCI Yeast Anticancer Drug Screen. Data for the mlh1 rad18 strain (AID 175); details: S. cerevisiae mlh1 rad18 strain growth inhibition; at 50.0 µM; stronger effect = higher value
Outline: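 Inhibition values reflect reduced growth of mutant yeast versus vehicle-treated controls following compound exposure; the mutations affect DNA damage repair.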

Measured: growth inhibition

Cn1c(=O)c2nc3sc4c(n3c2n(C)c1=O)C(=O)c1ccccc1C4=O
inactive: [1] -17% | [2] 21.4% | [3] 11.2% | [4] -11.2% | [5] -11% | [6] 25.4%

CCOC(=O)C(CC(Nc1ccccc1)(c1ccccc1)c1ccccc1)c1ccccc1 (stereo not given)
inactive: [1] 21.9% | [2] -8.3% | [3] 4.65% | [4] -35.5% | [5] -3.45% | [6] -0.65%

Cc1cc2c(C(C)C)c(O)c(O)c(C=Nc3ccccc3)c2c(O)c1-c1c(C)cc2c(C(C)C)c(O)c(O)c(C=Nc3ccccc3)c2c1O
inactive: [1] 1.45% | [2] 34% | [3] 49.6% | [4] -23% | [5] -2.3% | [6] 52.8%

CCCCCOC(=O)CC(c1ccccc1)N1CCCCC1 (stereo not given)
inactive: [1] 32.5% | [2] -6.65% | [3] 19.1% | [4] -23% | [5] 23.3% | [6] 6.4%

CC(C)=CC1C(C(=O)Oc2c(Cl)c(Cl)c(Cl)c(Cl)c2Cl)C1(C)C (stereo not given)
inactive: [1] 12.5% | [2] 6.5% | [3] 40.9% | [4] 12.2% | [5] -4.15% | [6] 31.2%

Cc1cc(C)c(-c2no/c(=N\S(=O)(=O)c3ccc(Cl)cc3)o2)c(C)c1
inactive: [1] -10% | [2] -4.1% | [3] 0.75% | [4] 26% | [5] -13.1% | [6] 3.85%

O=COCCOC=O
inactive: [1] 19.9% | [2] 5.55% | [3] -23.6% | [4] 20.6% | [5] 10.2% | [6] 14.2%

COC(=O)C(=O)/C(=C\N1C(=O)CC(=O)NC1=S)C(=O)c1ccc([N+](=O)[O-])cc1
inactive: [1] 17.9% | [2] -0.4% | [3] 9.6% | [4] 1.5% | [5] -5.25% | [6] 6%

O=P1(O)c2ccccc2Oc2ccccc21
inactive: [1] -4% | [2] -2.2% | [3] 7.45% | [4] 2.9% | [5] -0.95% | [6] -44.5%

S=C1SC(=Nc2ccccc2)C(=Nc2ccccc2)N1c1ccc2ccccc2c1
inactive: [1] 8.2% | [2] 8.75% | [3] 28.5% | [4] 12.8% | [5] 27.9% | [6] 24.1%

CCOC(=O)c1cnc(-n2[nH]c(C)c(CCO)c2=O)[nH]c1=O
inactive: [1] -11.2% | [2] -46.9% | [3] -33.1% | [4] -6.15% | [5] -8.9% | [6] -37%

CCCN=C1NS(=O)(=O)c2ccccc21
inactive: [1] 8.35% | [2] -14.8% | [3] -15.3% | [4] -11.8% | [5] -7.55% | [6] -7.7%

CN1CCCCC1CCN1CCCCC1 (stereo not given)
inactive: [1] -38.9% | [2] -10.2% | [3] -7.8% | [4] -39.5% | [5] -17.9% | [6] 1.3%

Cc1ccc(CNc2ccccc2)cc1
inactive: [1] 18.9% | [2] -6.45% | [3] 27.3% | [4] 8.8% | [5] 14.7% | [6] 7.55%

Cn1c(N)nc2c1c(=O)[nH]c(=O)n2C
inactive: [1] 12.6% | [2] -0.75% | [3] 5.25% | [4] 13.2% | [5] -19.4% | [6] 21.8%

Nc1ncnc2c1ncn2C(=O)NC12CC3CC(CC(C3)C1)C2
inactive: [1] 9.75% | [2] 14.6% | [3] 8.7% | [4] 18.1% | [5] 8.25% | [6] -8.2%

COc1ccc(CN2CCCN(Cc3ccc(OC)cc3OC)C2c2cc(OC)ccc2OC)c(OC)c1
inactive: [1] -0.85% | [2] -0.85% | [3] 1.3% | [4] 10.5% | [5] -1.85% | [6] -0.4%

CC(C)c1ccc2c(c1)CCC1C2(C)CCCC1(C)C(O)c1ccccc1 (stereo not given)
inactive: [1] 9.45% | [2] -6.65% | [3] 8.6% | [4] -17.1% | [5] 8.05% | [6] 32.1%

CCOC(=O)C(C)(C(C)=O)c1nc(=S)[nH]c(=S)[nH]1 (stereo not given)
inactive: [1] 4.2% | [2] 7.55% | [3] 2.1% | [4] -19.8% | [5] 7.25% | [6] -5.1%

C[n+]1cc(N)cc2ccccc21
inactive: [1] 1.65% | [2] -4.9% | [3] -6.75% | [4] 3.3% | [5] 9.8% | [6] -16.4%

Cc1ccc(C2OC(N)=C(O)C2=O)cc1 (stereo not given)
inactive: [1] -43% | [2] 10.2% | [3] -4% | [4] -26.4% | [5] 1.85% | [6] 9.5%

CC[O-].CC[O-].O=C([CH-]C(=O)c1cccnc1)c1ccccc1.O=C([CH-]C(=O)c1cccnc1)c1ccccc1.[Ti+4]
inactive: [1] -0.05% | [2] 19.8% | [3] -19.9% | [4] -16.2% | [5] -11.6% | [6] -8.4%

NC(=O)C1CCCN(C2OC(COP(=O)(O)OP(=O)(O)OCC3OC(n4cnc5c(N)ncnc54)C(OP(=O)(O)O)C3O)C(O)C2O)C1 (stereo not given)
inactive: [1] 5.85% | [2] -15.1% | [3] 15.2% | [4] 1.5% | [5] 16.3% | [6] -0.9%

CCOC(=O)Cn1c(=O)c(-c2ccccc2NC(C)=O)nc2ccccc21
inactive: [1] -12.3% | [2] -3.65% | [3] -7.9% | [4] -6.1% | [5] 0.4% | [6] -14.1%

O=C1CC2c3ccccc3C(O)(CC1=O)c1ccccc12
inactive: [1] 16.2% | [2] 6.7% | [3] 11.7% | [4] 15.2% | [5] -16.6% | [6] 19.2%

COC(=O)c1ccc2c(ccc[n+]2C)c1
inactive: [1] -0.6% | [2] 21.3% | [3] -7.05% | [4] 4.8% | [5] -3.45% | [6] 2.3%

NC(=O)COc1ncc(Cl)cc1Cl
inactive: [1] 4.05% | [2] -6.45% | [3] 3.15% | [4] -19.4% | [5] 4.4% | [6] 3.35%

COc1ccc(/C=C2\N=C(c3ccc([N+](=O)[O-])cc3)OC2=O)cc1Br
inactive: [1] 29.9% | [2] 21.6% | [3] 27.5% | [4] 23.4% | [5] -1.95% | [6] 29.4%

Nc1ncnc2c1ncn2C1C=COC(CO)C1O (stereo not given)
inactive: [1] 4.95% | [2] 1.05% | [3] -6.5% | [4] 2.5% | [5] -28.5% | [6] 20.4%

Cc1nc2cccc([N+](=O)[O-])c2c(O)[n+]1C
inactive: [1] -13.9% | [2] -10.8% | [3] -12.4% | [4] -17.6% | [5] -9.05% | [6] -17.9%

CCCCCCC(=O)c1ccco1
inactive: [1] 2.4% | [2] -18.6% | [3] -1.05% | [4] 14.9% | [5] -1.75% | [6] -11.8%

N#C/C(=C\c1ccccn1)c1ccc(Cl)cc1
inactive: [1] 3.15% | [2] 1.1% | [3] 11.5% | [4] -17.4% | [5] 17.3% | [6] 53.7%

CC(=O)Nc1c(C)ncn(-c2ccccc2)c1=O
inactive: [1] -36.9% | [2] -19.9% | [3] -2.95% | [4] -28.4% | [5] -2.75% | [6] -11.2%

COc1ccc(-c2nn(CCO)c(=O)c(C#N)c2-c2ccc(OC)cc2)cc1
inactive: [1] 28.9% | [2] 1.3% | [3] 6.65% | [4] 7.3% | [5] 13.7% | [6] 5.9%

CCOC(=O)C(C(=O)OCC)=C(N)C(Cl)(Cl)Cl
inactive: [1] 0.2% | [2] -1.6% | [3] -9.9% | [4] 14.8% | [5] 11.7% | [6] -1.9%

NNS(=O)(=O)c1ccc(/C=C2\NC(=O)NC2=O)cc1
inactive: [1] -4.45% | [2] 1.5% | [3] -17.2% | [4] 13.2% | [5] -26.4% | [6] 23.9%

CCOC(=O)N1CCN(c2ccc3ccc(N)nc3n2)CC1
inactive: [1] 22.1% | [2] -12.7% | [3] 28.8% | [4] -4.65% | [5] 18.9% | [6] 16.9%

Oc1[nH]c2ccccc2c1N=NC(=S)Nc1cccc(Cl)c1
inactive: [1] -0.35% | [2] 4.4% | [3] 55.5% | [4] 35% | [5] 23.5% | [6] 15.2%

CC1OC(n2ccc3ccc([N+](=O)[O-])cc32)C(O)C(O)C1O (stereo not given)
inactive: [1] -5.2% | [2] -3.85% | [3] -32.7% | [4] -12.2% | [5] -27.8% | [6] -21.4%

COc1ccccc1/C=C/C(=O)N1CCC2(CC1)C(=O)N(C)CN2c1ccccc1
inactive: [1] -16% | [2] 8.45% | [3] -17.3% | [4] -15.1% | [5] -0.35% | [6] -2.4%
